According to PubChem BioAssay (NCATS):
Results filed as inconclusive are left out. A call without a number means that no potency is given here. Unmarked numbers belong to inactive results. Active and inactive are the calls of the source. Calls follow the shape of the dose curve; as a rule, active = well fitted inhibition curve with a large enough effect; inconclusive = small, poorly fitted or top-dose-only effect; inactive = flat fitted curve, though single readings scatter.

How the values were obtained:
[1] = molecular target: Glutathione peroxidase 1 (Homo sapiens) (UniProt P07203); assay: Primary qHTS Assay for Inhibitors of Recombinant Selenoprotein Glutathione Peroxidase 1 (GPX1) (AID 1845191)
Sequence of Glutathione peroxidase 1 (Homo sapiens) (P07203 whole entry, looked up): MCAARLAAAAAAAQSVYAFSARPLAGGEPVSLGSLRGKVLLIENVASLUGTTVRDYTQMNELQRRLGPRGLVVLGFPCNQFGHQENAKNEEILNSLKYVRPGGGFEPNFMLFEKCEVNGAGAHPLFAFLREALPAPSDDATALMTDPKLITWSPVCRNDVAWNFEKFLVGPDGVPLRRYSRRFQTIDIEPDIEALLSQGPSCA
In short: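 10 nM GPX1 + cpd, 30 min RT; start w/ 1 mM GSH, 0.5 mM cumene hydroperoxide, 0.5 mM NADPH, 100 nM GR, 0.01% BSA; buffer 50 mM Tris-HCl pH 7.5, 2 mM EDTA, 150 mM NaCl; Fl 340/450, 0 & 15 min.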

[2] = molecular target: Phospholipid hydroperoxide glutathione peroxidase GPX4 (Homo sapiens) (UniProt P36969); assay: Primary qHTS Assay for Inhibitors of Recombinant Selenoprotein Glutathione Peroxidase 4 (GPX4) (AID 1845192)
Sequence of Phospholipid hydroperoxide glutathione peroxidase GPX4 (Homo sapiens) (P36969 whole entry, looked up): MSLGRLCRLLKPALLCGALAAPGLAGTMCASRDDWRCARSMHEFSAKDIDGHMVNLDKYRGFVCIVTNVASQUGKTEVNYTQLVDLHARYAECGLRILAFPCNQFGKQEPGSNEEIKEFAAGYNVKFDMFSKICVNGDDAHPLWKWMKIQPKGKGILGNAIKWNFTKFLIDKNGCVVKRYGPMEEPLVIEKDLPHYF
In short: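 NADPH consumption, followed by fluorescence at 340/450 nm between 0 and 15 min, reports GPX4 activity via coupled glutathione reductase (100 nM). Enzyme 200 nM was pre-exposed to compound 30 min; 0.5 mM cumene hydroperoxide and 1 mM GSH served as substrates.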
Also: nearly all actives have a fitted effect of over 65% in size.
Potency is read from the fitted curve at half-maximal effect.

Compound	Potency [1]	Potency [2]	activity, negative = inhibition [1]
CCSc1ccc2c(c1)N(CCCN1CCN(C)CC1)c1ccccc1S2	inactive		
CN(C)C=Nc1c(I)cc(I)c(CCC(=O)O)c1I	inactive		
Nc1nc(=O)n([C@@H]2CS[C@H](CO)O2)cc1F	inactive	inactive	
O=C(O)CCC/C=C\C[C@@H]1[C@@H](/C=C/[C@@H](O)COc2cccc(Cl)c2)[C@H](O)C[C@@H]1O	inactive		
CSc1nc2cc(Oc3cccc(Cl)c3Cl)c(Cl)cc2[nH]1	inactive		
CC(=O)Nc1c(I)c(C(=O)N[C@H]2C(O)O[C@H](CO)[C@@H](O)[C@@H]2O)c(I)c(N(C)C(C)=O)c1I (stereo not given in full)	inactive		
CC(=O)Nc1c(I)c(C(=O)O)c(I)c(N(C)C(C)=O)c1I	inactive	inactive	
O=C1CCC(=O)N1CO	inactive	inactive	
CC(C)(C)CC(C)(C)c1cc(Cc2cc(C(C)(C)CC(C)(C)C)cc(-n3nc4ccccc4n3)c2O)c(O)c(-n2nc3ccccc3n2)c1			-7.19% [at 4.49 µM]
C[S+](C)CCC(N)C(=O)O (stereo not given)	inactive	inactive	
NC(=S)NS(=O)(=O)c1ccc(N)cc1	inactive		
CC(C)CCCC(C)NC(C)C (stereo not given)	inactive	inactive	
COC(=O)c1ccccc1O	inactive		
OCCOCCOCCO	inactive	inactive	
FC(F)(F)C(F)(F)C(F)(F)C(F)(F)C(F)(F)C(F)(F)F	inactive	inactive	
NC(=O)[C@H]1O[C@@H](O)[C@H](O)[C@@H](O)[C@@H]1O	inactive	inactive	
Nc1ccc(N=Nc2ccccc2)c(N)n1	inactive		
O=C(CCCN1CCC(C(=O)c2ccc(F)cc2)CC1)c1ccc(F)cc1	inactive		
N#Cc1ccc2c(c1)N(CCCN1CCC(O)CC1)c1ccccc1S2	inactive	inactive	

Compound	Potency [1]	Potency [2]	activity, negative = inhibition [1]
OC[C@H]1O[C@@](CO)(O[C@H]2O[C@H](CO)[C@@H](O)[C@H](O)[C@H]2O)[C@@H](O)[C@@H]1O	inactive	inactive	
CCN(CC)CCOC(=O)c1cccnc1	inactive	inactive	
CCOC(=O)[C@H](CS)NCCN[C@@H](CS)C(=O)OCC	22.7 µM (active)		
CCCCCCCCCC(=O)NO	inactive	inactive	
CC(CN(C)C)CN1c2ccccc2Sc2ccc(C(F)(F)F)cc21 (stereo not given)	inactive	inactive	
CCCCCCCCCCCCCC(=O)OCC(COP(=O)([O-])OCC[N+](C)(C)C)OC(=O)CCCCCCCCCCCCC (stereo not given)	inactive	inactive	
CC(C)(CO)[C@@H](O)C(=O)NCCC(=O)NCCSSCCNC(=O)CCNC(=O)[C@H](O)C(C)(C)CO	inactive	inactive	
CC(CC=O)CCCC(C)(C)O (stereo not given)	inactive	inactive	
Nc1nc(/C(=C/CC(=O)O)C(=O)N[C@@H]2C(=O)N3C(C(=O)O)=CCS[C@H]23)cs1	9.04 µM (active)		
COc1ccc2c(c1)OC(C)(C)C(c1ccccc1)C2c1ccc(OCCN2CCCC2)cc1 (stereo not given)	inactive	inactive	
CN1CCN(C(c2ccccc2)c2ccc(Cl)cc2)CC1 (stereo not given)	inactive		
O=[N+]([O-])c1c(Cl)cccc1-c1c[nH]cc1Cl	inactive		
CCCCC(=O)O[C@H]1CC[C@H]2[C@@H]3CCc4cc(O)ccc4[C@H]3CC[C@]12C	inactive	inactive	
CCCC1C(=O)N2C(N(C)C)=Nc3ccc(C)cc3N2C1=O (stereo not given)	inactive		
CCN(CC)CCOc1ccc2nc(N(C)C)sc2c1	inactive	inactive	
COc1cc2c(cc1OC)[C@@H](Cc1cc(OC)c(OC)c(OC)c1)[N+](C)(CCCOC(=O)CC/C=C/CCC(=O)OCCC[N+]1(C)CCc3cc(OC)c(OC)cc3[C@H]1Cc1cc(OC)c(OC)c(OC)c1)CC2 (stereo not given in full)	inactive	inactive	
CCC(Oc1ccccc1)C(=O)N[C@@H]1C(=O)N2[C@@H]1SC(C)(C)[C@@H]2C(=O)O (stereo not given in full)	inactive	31.6 µM (active)	
CC(C)(C)c1ccc2c(S(=O)(=O)O)c(C(C)(C)C)ccc2c1	inactive		
CO[C@@]1(NC(=O)C2SC(=C(C(N)=O)C(=O)O)S2)C(=O)N2C(C(=O)O)=C(CSc3nnnn3C)CS[C@@H]21 (stereo not given in full)	10.1 µM (active)	17.8 µM (active)	
